According to PubChem BioAssay AID463173 (ICCB-Longwood Screening Facility, Harvard Medical School, 2010):
Hit rate of the full screen: of about 52,000 compounds, about 4,300 (8.3%) were called active. Shown is part of a subset that was picked to be rich in actives. A number with no mark means an inactive call. Rule as the data show it: active = survival mostly below about 52% (no sharp cut-off); inactive = mostly above about 56%.

Test system: DeltatarO mutant
Experiment: growth inhibition of S. aureus wild type versus tarO mutant, primary screen, teichoic acid synthesis inhibitors, RN4220, OD600 (AID 463173)
Conditions: OD600, 18 h, stronger effect = lower value, screened at 18.75 µg/mL (by protocol)

Row | Compound | survival
1 | CCOc1ccc(-c2nnc(SCC(=O)c3ccccc3)n2-c2ccccc2)cc1 | 136%
2 | O=C(CCC1N=C2c3ccccc3N=C(SCc3ccc(F)cc3)N2C1=O)NCc1cccs1 (stereo not given) | 135%
3 | CC(C)c1ccc(NS(=O)(=O)c2ccc3[nH]cc(C(=O)NCC4CCCO4)c(=O)c3c2)cc1 (stereo not given) | 81%
4 | CCSc1ncc(Cl)c(C(=O)N(Cc2ccccc2)Cc2ccco2)n1 | 106%
5 | COc1ccc(-n2nc3ccc(NC(=O)c4c(OC)cccc4OC)cc3n2)cc1 | 135%
6 | CN(C)c1ccc(CNC(=O)c2cnc3sc(N4CCCC4)nn3c2=O)cc1 | 67%
7 | S=C(NC12CC3CC(CC(C3)C1)C2)N1CCOCC1 | 98%
8 | CCC(=O)N1CCc2cc(S(=O)(=O)NC(C(=O)NCc3ccc(OC)cc3)C(C)C)ccc21 (stereo not given) | 92%
9 | Cc1cc(C)c(NC(=O)CN2C(=O)c3cccnc3Sc3ccccc32)c(C)c1 | 83%
10 | Fc1ccc(CNc2cc(-c3ccccc3)nc3nncn23)cc1 | 17% (active)
11 | Cc1ccc(CNCc2c(C(=O)O)n(Cc3ccccc3C)c3cc(C)ccc23)cc1 | 67%
12 | O=C(NC(=O)c1cccc(F)c1)Nc1ccc(-c2cc(C(F)(F)F)nn2-c2ccccc2)cc1 | 157%
13 | COc1ccc(CNC(=O)c2ccc3nc(-c4ccc(F)cc4)c(-c4ccc(F)cc4)nc3c2)cc1 | 78%
14 | CCOC(=O)c1ccc(N2C(=O)c3n[nH]c(-c4ccco4)c3C2c2ccc(O)c(OC)c2)cc1 (stereo not given) | 118%
15 | Cc1[nH]n2c(=O)cc(-c3ccccc3Cl)nc2c1-c1ccccc1 | -3% (active)
16 | CCN(CC)C(=O)CN1C(=O)COc2ccc(S(=O)(=O)N3CCOCC3)cc21 | 78%
17 | CCc1ccccc1NC(=O)Cn1c(=O)n(Cc2ccccc2)c(=O)c2c(C)c(C(=O)N(C)C)sc21 | 67%
18 | COC(=O)CSc1nc2c(cc1C#N)CCCC2 | 106%
19 | Cn1c(C(=O)Nc2cccc(C(F)(F)F)c2)cc2c(=O)n3ccccc3nc21 | 98%
20 | COc1cc(NC(=O)N2CCC3(CC2)Nc2cc(F)ccc2-n2cccc23)cc(OC)c1OC | 105%
21 | Cc1ccc(Nc2c(-c3ccc(C)s3)nc3ccccn23)cc1 | 31% (active)
22 | CCN(C(=O)c1ccco1)c1nnc(Cn2nnc3ccccc32)s1 | 91%
23 | COc1ccc(-c2cc(C(F)(F)F)nc(S(C)(=O)=O)n2)cc1 | 83%

Row | Compound | survival
24 | CC(C)Sc1ncc(Cl)c(C(=O)Nc2ccc(S(=O)(=O)Nc3ncccn3)cc2)n1 | 50%
25 | Cn1c(=O)c2c(nc(SCC(=O)Nc3ccc(F)cc3)n2Cc2ccccc2)n(C)c1=O | 89%
26 | C(=N\N1CCN(c2ccccn2)CC1)/c1ccco1 | 100%
27 | CCCCc1nn2c(=O)cc(COC(=O)c3ccccc3NC(=O)c3ccccc3OC)nc2s1 | 84%
28 | CCc1ccccc1NC(=O)CCS(=O)(=O)c1cccc2nonc12 | 74%
29 | CC1(C)CC(=O)c2cc(C(=O)NC(C)(C)C)c(=O)n(-c3ccccc3)c2C1 | 39% (active)
30 | Cc1ccc(Nc2c(-c3ccsc3)nc3cccc(C)n23)cc1 | 25% (active)
31 | Cc1ccccc1Cn1c(CCCNC(=O)C2CCCCC2)nc2ccccc21 | 90%
32 | Cc1ccc(NC(=O)c2nc(S(C)(=O)=O)ncc2N(Cc2ccccc2)Cc2ccco2)c(C)c1 | 53%
33 | COc1cccc(C(=O)NCC(C)C)c1 | 81%
34 | COc1cccc(Nc2cc(C)nc3ccccc23)c1 | 109%
35 | CSc1nc(N)c(C#N)c(C(C)C)c1C#N | 75%
36 | N#Cc1ccccc1Cn1c(=O)n(Cc2ccc(C(=O)NC3CCN(Cc4ccccc4)CC3)cc2)c(=O)c2ccccc21 | 90%
37 | Cc1ccc(S(=O)(=O)N(CC(O)Cn2c3ccccc3c3ccccc32)c2cccc(C(=O)N(C)C)c2)cc1 (stereo not given) | 54%
38 | COc1cccc(Cn2nnc(C(=O)NCc3ccc(Cl)cc3Cl)c2N)c1 | 71%
39 | CCCCN1C(=O)CN(C2CCCCCC2)C(=O)C1c1ccc(OCCC)c(OC)c1 (stereo not given) | 66%
40 | CCc1ccc(NC(=O)C(=O)NCCc2sc(-c3ccc(OC)c(OC)c3)nc2C)cc1 | 78%
41 | CCC(=O)Nc1ccccc1-c1nc2ccccc2n(CC(=O)c2ccc(Br)cc2)c1=O | 29% (active)
42 | CCOc1cc(CNc2ccc(O)cc2)cc(Cl)c1OCc1ccccc1 | 1% (active)
43 | O=C(NCc1ccccc1)C1CCN(S(=O)(=O)Cc2ccccc2)CC1 | 98%
44 | CCCCOc1ccc(C2C(=O)N(C3CCCCC3)CC(=O)N2C2CCCCC2)cc1 (stereo not given) | 94%
45 | CCc1nn(CCCC(=O)NCc2ccccc2OC)c(=O)c2cc3occc3n12 | 84%
46 | CCCOc1ccc(C(=O)NCC(c2ccc(OC)cc2)N2CCCCC2)cc1 (stereo not given) | 84%

Row | Compound | survival
47 | Cc1ccc(N(C)C(=O)CC(C)S(=O)(=O)c2ccc3c(c2)NC(=O)CO3)cc1 (stereo not given) | 120%
48 | CCc1ccc(-c2nc(CN3CCCC(C(=O)N4CCN(c5cc(Cl)ccc5C)CC4)C3)c(C)o2)cc1 (stereo not given) | 70%
49 | COc1ccc(-n2nc(C(=O)Nc3ccccn3)c3c4ccccc4n(C)c3c2=O)cc1 | 72%
50 | CCN(CC)CCNC(=O)c1nn(C)c2c1CS(=O)(=O)c1ccccc1-2 | 59%
51 | Cc1ccc2oc(C(=O)Nc3sc4c(c3C(=O)NCc3ccccc3)CCCC4)cc(=O)c2c1 | 66%
52 | CS(=O)(=O)N1CCC(c2nc(-c3ccc(S(=O)(=O)NCC4CCCO4)cc3)no2)CC1 (stereo not given) | 85%
53 | CC1=C(c2ccc(C)c(C)c2)S(=O)(=O)N=C1N1CCC(C(=O)N2CCC(C)CC2)CC1 | 72%
54 | COc1ccccc1OCCCCn1c(-c2ccc(Cl)cc2)nc2ccccc2c1=O | 59%
55 | COc1ccc(CNc2nc(-c3ccc(OC)c(OC)c3)cc(C(F)(F)F)n2)cc1 | 11% (active)
56 | CC(C)CCNC(=O)CSc1nc2ccccc2nc1Cc1ccccc1 | 82%
57 | Cc1ccc(C)c(CN2C(=O)c3ccccc3S(=O)(=O)c3ccc(C(=O)N4CCCCC4)cc32)c1 | 61%
58 | O=C1CCC(=O)N1CC(=O)N1CCCc2ccccc21 | 85%
59 | CCc1ccc(-n2nc(CO)c(C(=O)NCc3cccs3)n2)cc1 | 60%
60 | CC1CCCN(c2nc3nonc3nc2Nc2cccc(Cl)c2)C1 (stereo not given) | 0% (active)
61 | NC1CCN(C(=O)NC2CCCCC2)CC1 | 89%
62 | COc1ccccc1CNC(=O)c1cnc2sc(N3CCCCC3)nn2c1=O | 66%
63 | CN1C(C(=O)c2ccccc2)=C(NC(=O)c2ccccc2Br)c2ccccc2S1(=O)=O | 63%
64 | Cc1ccc2nc(-c3ccc(F)cc3)c(NC(C)(C)CC(C)(C)C)n2c1 | 12% (active)
65 | COc1cccc(-c2[nH]c3c(c2-c2c(-n4cccc4)n(C)c(=O)[nH]c2=O)c(=O)[nH]c(=O)n3C)c1 | 63% (active)
66 | OC(c1ccccc1)c1nc2ccccc2n1Cc1c(F)cccc1Cl (stereo not given) | 74%
67 | C#CCOc1ccc(C2C3=C(CCCC3=O)N(CCC(=O)O)C3=C2C(=O)CCC3)cc1 | 70%
68 | CCOC(=O)c1nc(Nc2ccc(OC)cc2)c2ccccc2n1 | 153%
69 | CCOC(=O)c1ccc(N2C(=O)c3n[nH]c(-c4cccs4)c3C2c2ccc(C(C)C)cc2)cc1 (stereo not given) | 104%

Row | Compound | survival
70 | COc1ccc2cc(C(=O)NCc3ccc4c(c3)CCN4C(=O)c3ccccc3)[nH]c2c1 | -1% (active)
71 | Cc1ccc(-c2cc3nc(-c4ccccc4)cc(C(F)(F)F)n3n2)cc1 | 69%
72 | O=C(NCC(c1ccco1)S(=O)(=O)c1ccc(Cl)cc1)c1ccc(C(F)(F)F)cc1 (stereo not given) | 17% (active)
73 | COc1ccc2c(CNCc3ccc(Cl)cc3)c(C(=O)O)n(Cc3ccccc3C)c2c1 | 97%
74 | CCOc1cc2[nH]c(=O)n(CCCC(=O)N3CCN(c4cccc(Cl)c4)CC3)c(=O)c2cc1OCC | 81%
75 | COc1ccc(NC(=O)c2oc3ccccc3c2NC(=O)c2cc3ccccc3o2)cc1 | 89%
76 | Cc1ccc(SCc2nc(-c3ccc(C(=O)NCCc4ccc(Cl)cc4)cc3)oc2C)cc1 | -2% (active)
77 | COCCCNC(=O)CSc1nc2cc3c(cc2c(=O)n1CCCC(=O)NCc1ccc(OC)cc1)OCO3 | 83%
78 | O=C1CC(c2c(Cl)cccc2Cl)c2c(ccc3ccccc23)N1 (stereo not given) | 73%
79 | CCc1ccc(NC(=O)CC2C(=O)N(c3ccc(Cl)cc3)C(=O)N2Cc2ccco2)cc1 (stereo not given) | 91%
80 | CCn1c(CNc2ccc(C)cc2)nnc1SCc1ccccc1 | 115%
81 | Cc1cccc(-c2nc3c(cnn3-c3ccccc3)c(=O)n2-c2ccc(Br)cc2)c1 | 139%
82 | Cc1cccc(OCC(=O)Nc2ccc(Cl)c(-c3nc4ccccc4[nH]3)c2)c1 | 38% (active)
83 | Cc1ccc(-c2nn(CC(=O)NC3CCCCC3)c3c2cnc2ccc(F)cc23)cc1C | 0% (active)
84 | COc1ccc(C(=O)Nc2ccc3nc4n(c(=O)c3c2)CCCCC4)cc1OC | 91%
85 | CC(=O)Nc1nonc1NC(C)=O | 87%
86 | Cc1c(C(=O)Nc2cc(F)ccc2F)sc2nc(-c3ccc(F)cc3)cn12 | 107%
87 | COc1ccc(Cl)cc1NC(=O)CCn1c(=O)oc2ccccc21 | 40% (active)
88 | Cc1ccc(S(=O)(=O)c2nc(-c3ccccc3F)oc2N2CCCCC2)cc1 | 32% (active)
89 | CC1C(=O)NN=C1C(=O)N/N=C\c1cccnc1 (stereo not given) | 87%
90 | Cc1cccc(NC(=O)CSc2nc3c(sc4ccccc43)c(=O)n2CCCC(=O)NC2CCCC2)c1 | 87%
